# Measurements taken from ChEMBL document CHEMBL1157539, “Thousands of chemical starting points for antimalarial lead identification” (Nature, 2010).
# System: Plasmodium falciparum
# Assay: GSK_TCMDC: Inhibition of Plasmodium falciparum 3D7 in whole red blood cells, using parasite LDH activity as an index of growth. Test compounds present at 2uM
# Format: functional
row,SMILES,Inhibition
1,O=C(NC12CC3CC(CC(C3)C1)C2)C(=O)c1c[nH]c2ccccc12,97%
2,O=C(/C=C/c1ccc(C(F)(F)F)cc1)NCCCCCN1CCN(C(=O)Nc2ccc(F)c(Cl)c2)CC1,89%
3,COc1ccc2nccc([C@@H](O)CN3CCC(NCc4cc5ccccc5[nH]4)CC3)c2n1.O=C(O)C(=O)O,100%
4,Cc1cc(N(C)C2CCN(CC3CCCCC3)C2)nc(Nc2ccc(Cl)cc2)n1 (configuration not stated),98%
5,O=C(Nc1cccc(-c2ccc(-c3nc4cc(C(F)(F)F)ccc4[nH]3)s2)c1)c1c[nH]cn1,89%
6,Cc1c[nH]c2ccc(/C=C/C(=O)NC3CCC(CCN4CCc5ccc(C#N)cc5CC4)CC3)cc12.Cl (configuration not stated),100%
7,COc1ccc(CNC2Cc3ccccc3C2)cc1-c1ccc(S(=O)(=O)NCCc2ccccn2)s1.O=C(O)C(F)(F)F,92%
8,CCN(CC)CCCCNc1cc(-c2[nH]c(C(C)(C)C)nc2-c2ccc3cc(OC)ccc3c2)ccn1.O=C(O)C(F)(F)F,85%
9,Cc1cc([N+](=O)[O-])ccc1N1CCN(CCCCNC(=O)c2ccc(NC(=O)c3ccc(Cl)cc3)cc2)CC1,92%
10,CCCCN(CCCC)C(=N)c1cccc2c1CCCC2.Cl,95%
11,CCOc1ccccc1CON1C(N)=NC(N)=NC1(C)C,90%
12,COCCNCc1ncsc1-c1ccc2c(Nc3cc(O)c(Cl)cc3F)ccnc2c1,100%
13,CC1CCCC(NCc2c(O)ccc3ccccc23)C1.Cl (configuration not stated),93%
14,NC(=O)COc1c(C2CCN(CCN3CCC(CNC(=O)c4ccc(-c5ccc(C(F)(F)F)cc5)cc4)CC3)CC2)ccc2c1CCCC2,87%
15,O=C(Nc1ccc2c(c1)CCC2)c1cccc(N2CCN(c3ccncc3)CC2)c1.O=C(O)C(F)(F)F,92%
16,COc1ccc2c(-c3ccccc3)noc2c1,98%
17,Cc1csc2nc(-c3ccccn3)nc(Nc3ccncn3)c12.O=C(O)C(F)(F)F,97%
18,O=C(Nc1ccccc1-c1nc2ccccc2s1)C(Cl)(Cl)Cl,97%
19,O=C([C@H]1CCCCN1c1ccc([N+](=O)[O-])c2ccccc12)N1CCN(c2ncccn2)CC1,97%

row,SMILES,Inhibition
1,CCOc1cc(-c2nnc3[nH]c(=O)n(C)c(=O)c3n2)ccc1OC(C)C,97%
2,COc1cc(NC2=C(c3ccccc3)C(=O)c3ccccc32)ccn1,96%
3,COc1ccc(-c2cc(C(=O)Nc3ccc4[nH]c(-c5ccccc5)nc4c3)[nH]n2)cc1.O=C(O)C(F)(F)F,90%
4,C=CCNS(=O)(=O)c1ccc(NC(=O)C(C)Oc2ccc([N+](=O)[O-])cc2)cc1 (configuration not stated),100%
5,O=c1cc(NCCCNCc2cccc(I)c2)[nH]c2ccccc12,90%
6,O=C(NCCCc1ccccc1)c1csc(C2CCCN(C(=O)c3ccc(O)c(-c4cccc5ccccc45)c3)C2)n1 (configuration not stated),97%
7,Cc1c(NCCCNCc2cc(Cl)cc(Cl)c2Cl)[nH]c2ccccc2c1=O.Cl,100%
8,C=CCOC(=O)N1CCC(CNCc2cccc(-c3ccc(-c4nc5cccc(C)c5[nH]4)cc3)c2)C1.O=C(O)C(F)(F)F (configuration not stated),100%
9,O=C(Nc1ccccc1O)c1ccc(S(=O)(=O)c2ccc(Cl)cc2)cc1,90%
10,O=S(=O)(c1ccc(Oc2ccccc2)cc1)N(CCC(O)(C(F)(F)F)C(F)(F)F)Cc1cccc(O)c1,100%
11,O=C(Nc1ccc(OC(F)(F)F)cc1)Nc1ccc([N+](=O)[O-])cc1,100%
12,COc1cc2c(cc1C=CC(=O)N1CCN(Cc3nc(O)c4c(C)c(C)sc4n3)CC1)OC(C)C2 (configuration not stated),82%
13,C/C=C/COc1ccc2ccccc2c1CNCCCCCCCCNCc1c(OC/C=C/C)ccc2ccccc12.CS(=O)(=O)O.O,87%
14,Cc1ccc(Oc2ncccc2C(=O)Nc2cccc3cccnc23)c(C)c1,99%
15,CN1CCc2cc(NS(=O)(=O)c3ccc(-c4ccc(Cl)cc4)cc3)c(OCCCN3CCCCC3)cc2CC1.Cl,100%
16,O=C1CC(C(=O)Nc2cccc(-c3cccc(-c4nc5ccccc5[nH]4)c3)c2)c2ccccc2N1 (configuration not stated),84%
17,CNCCNCc1cccc(-c2ccc(-c3nc4cccc(C)c4[nH]3)cc2)c1.O=C(O)C(F)(F)F,98%
18,COc1ccc(O)c(C(=O)c2cc(C#N)c(=O)n(-c3ccc(Oc4ccccc4)cc3)c2)c1,97%
